Inhibition data for 62 molecules are collected here from PubChem BioAssay AID1063 (University of Pittsburgh Molecular Library Screening Center, 2008).

Hit rate of the full screen: of about 200,000 compounds, about 18,000 (9%) were called active. The list comes from a sample in which actives are over-represented; it also holds similar structures and randomly drawn compounds. A number with no mark means an inactive call. Rule as the data show it: active = inhibition above about 50%; inactive = the rest.

This assay can be described thus: antileishmanial activity against promastigotes – primary screen (AID 1063).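 Also: promastigotes grown with compound for 44 hours at 28 °C.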 To be noted: Leishmania major promastigotes, resazurin fluorescence viability; at 10 µM; stronger effect = higher value. (In general: Alamar Blue is a resazurin reagent that responds to reducing activity.)
As to `COc1ccnc(Oc2ccccc2)c1-c1ncn[nH]1`, the inhibition is -5.3%. Regarding `O=C1c2ccccc2C(=O)N1CCC(O)C[N+](=O)[O-]` (configuration not stated), the inhibition is -0.84%. For `COc1ccc(C2Nc3ccccc3C(=O)N2c2ccc(Cl)cc2)cc1Cn1cc([N+](=O)[O-])cn1` (configuration not stated), the inhibition was 53.1% (active).

As to `Cc1cc(-c2n[nH]c(=S)n2/N=C/C(Br)=C/c2ccccc2)n[nH]1`, the inhibition is 88.5% (active). For `O=c1cnnc(Nc2ccccc2)[nH]1`, the inhibition is -6.97%. For the molecule `C/C(CC(=O)Nc1ccc(C)cc1C)=N\NC(=O)C(C)C`, the inhibition is 13.4%. As to `COc1cccc(-c2nnc(NC(=O)c3ccc(S(=O)(=O)N(CC(C)C)CC(C)C)cc3)o2)c1`, the inhibition was 100% (active). Then `CC(C)Cn1c(N)c(C(=O)NCc2cccs2)c2nc3ccccc3nc21`, with 40.8%. Under `Cc1cccc(Nc2ccccc2C(=O)NCc2ccco2)c1C` stands 38.2%. In the case of `CC1=C(C(N)=O)C(c2sccc2C)n2nnnc2N1` (configuration not stated), the inhibition is -2.53%. Under `CCN(CC)C(=O)Oc1ccc(OC(=O)N(CC)CC)cc1` stands -5.77%; under `COc1cc(OC)c(C(=O)Nc2ccccc2-c2ccccc2)cc1OC`, 82.5% (active).

Take `CC(C)OC(=O)CN1C(=O)c2ccccc2C1=O`: the inhibition is 14.7%. Then `N#Cc1c(NC(=O)C2CC(Cl)=CCC2C(=O)O)sc2c1CCCCC2` (configuration not stated), with -8.36%; and `CN(C)CCOc1ccc(Cl)cc1C(C)(C)C`, with 6.15%. As for `CNS(=O)(=O)c1cnccc1N1CCN(c2cccc(C)c2)CC1`, the inhibition is 8.07%.

In the case of `Nc1cccc(CCc2nc3ccccc3[nH]2)c1`, the inhibition is -2.96%.

Turning to `Cn1cnnc1SCc1nnc(-c2ccccc2Br)o1`, the inhibition is -7.2%.

On to `CC(=O)c1ccc(-c2nnc(CCC(=O)N(C)Cc3cnc4ccccn34)o2)s1`, for which the inhibition was -0.67%. Then `Cc1ccc(OCc2n[nH]c(=S)n2-c2ccc(C)cc2)cc1`, with 1.58%. Then `COC(=O)c1ccc(CN2CCC(CO)(Cc3ccc(OC)cc3)CC2)cc1`, with 86.4% (active). Under `COc1ccc(C(=O)NC2CCN(C(=S)Nc3ccccc3)CC2)cc1` stands -5.57%; under `Cc1cc(C)n2nc(SCC(=O)NC(=O)NCc3ccco3)nc2n1`, -4.34%; under `O=C(Nc1ccc(CSc2ccccc2)cc1)c1ccc(CN2CCOCC2)cc1`, 95.2% (active). As to `Cc1cc(-c2csc(N)n2)c(C)n1Cc1ccccc1`, the inhibition is 7.08%. With `Cc1ccc(S(=O)(=O)/N=C(/Nc2ccc3[nH]c(=O)[nH]c3c2)c2ccccc2)cc1`, the inhibition was -4.98%. In the case of `Cc1cc(Oc2ccccc2)nc(N2CCOCC2)n1`, the inhibition was -4.03%. Under `Cc1ccccc1CN1C[C@@H]2C[C@@H](c3cn(C)nc3-c3ccccc3)N3CCC[C@@]23C1=O` stands 9.77%; under `N=C1C(c2nc3ccccc3s2)=C(O)CN1NC(=O)c1ccc([N+](=O)[O-])cc1`, -3.94%; under `COc1ccc(C(=O)C2CCCN(Cc3cccn3-c3ccccn3)C2)c(C)c1` (configuration not stated), 99.8% (active). As to `C=CCn1c(=N)n(CC(O)COc2ccc(OC)cc2)c2ccccc21` (configuration not stated), the inhibition is 34.9%. Under `Cc1cc(NC(=O)CCC2COc3ccccc3O2)no1` (configuration not stated) stands -5.57%; under `OC(COc1ccc2ccccc2c1)Cn1cncn1` (configuration not stated), -2.08%; under `FC(F)(F)c1cccc(N/N=C/c2ccccc2)c1`, -13.1%. Then `COc1ccc(S(=O)(=O)Nc2ccc(O)c(Sc3nc4ccccc4s3)c2)cc1`, with 2.71%; and `COc1ccc(NC(=O)NC2CC3CCCC(C2)N3Cc2ccccc2)cc1` (configuration not stated), with 66.9% (active). Under `Cc1cc(NC(=O)CN2C(=O)NC(CCc3ccccc3)C2=O)no1` (configuration not stated) stands 4.06%. Turning to `Cc1ccc(S(=O)(=O)NCCC(c2ccccc2)c2ccccc2)cc1C(=O)O`, the inhibition is -13.6%. Under `Cc1ccc(S(=O)(=O)N(CC(=O)NN=C2CCN(C)CC2)c2ccc(F)cc2)cc1` stands -0.06%; under `O=C(O)CSCC(=O)Nc1ccc(C(F)(F)F)cc1`, -3.47%; under `CN(Cc1ccccc1)Cc1ccccc1F`, -3.21%.

Consider `CC(C)(C)NC(=O)C(=O)NCc1ccncc1`, for which the inhibition is 77.7% (active).

With `O=C(CSc1nc2ccccc2o1)N1CCN(c2ccc(Cl)cc2)CC1`, the inhibition was 0.01%.

For the molecule `S=c1[nH]nc(/C=C/c2ccccc2)o1`, the inhibition is -11.6%.

Take `CCOCCCN(C(=O)Cn1nnc(-c2ccc(OC)c(OC)c2)n1)C(CC)C(=O)NC1CCCC1` (configuration not stated): the inhibition was -1.34%. Under `CCOc1cnc(C(=O)NNC(=O)c2ccccc2Br)o1` stands -1.9%; under `Nc1nonc1-n1nnc(C(=O)N/N=C/c2cc(Br)ccc2O)c1CSC1=NCCS1`, 50.8% (active).

As to `Cc1cc(N2CCN(C)CC2)nc2ccc(NC(=S)N3CCOCC3)cc12`, the inhibition was 6.8%.

On to `O=C(COC(=O)Cn1cnc2ccccc2c1=O)NCc1ccccc1Cl`, for which the inhibition was 1.11%. Then `CCCCN(CC)C(=S)Nc1ccc2nc3n(c(=O)c2c1)CCCCC3`, with 55.5% (active); and `Cc1cccc(NS(=O)(=O)c2ccc(C)c(C(N)=O)c2)c1`, with -3.69%. As to `Cc1ccc(N(NC(=O)C(C)(C)O)C(=O)c2ccccc2)cc1C`, the inhibition was -3.54%. On to `CCN(CC)c1ccc(/C=N/Nc2nc(C)cc(C)n2)c(O)c1`, for which the inhibition was 99.8% (active). For `Cc1ccc(O)c(NC(=S)NC(=O)COc2ccc(Br)cc2)c1`, the inhibition is -2.21%. Under `CCOC(=O)C1=C(C)NC(=O)NC1c1ccccc1` (configuration not stated) stands -1.3%; under `O=C(CSc1nc2ccc(Nc3nc(N4CCOCC4)nc(N4CCOCC4)n3)cc2s1)NCc1ccco1`, 66% (active); under `CCCOc1ccc(C2C(C(=O)c3ccc(C)o3)=C(O)C(=O)N2CCCn2ccnc2)cc1` (configuration not stated), -8.78%.

Turning to `OCCNCCOc1ccc(Cl)c(Cl)c1`, the inhibition was 78.9% (active).

For `Cc1ccc(Cl)cc1-c1ccc(/C=N/n2cnnc2)o1`, the inhibition is 64.2% (active).

For the molecule `COc1cc(C)c(S(=O)(=O)N2CCOCC2)c(C)c1C`, the inhibition is -1.23%.

As to `Cc1cc([N+](=O)[O-])nn1Cc1ccc(F)cc1`, the inhibition was 10.1%. Under `COC(=O)C[n+]1cccc2ccccc21` stands 28.5%.

The term inhibition denotes the change of the read-out against control, counted positive when it falls.
